Test results: the supplement of paper PMC10338343
± gives the standard deviation.

system: MILI (PIWIL2) piRISC loaded with piRNA #1 (26 nt); test: pre-steady-state target cleavage rate (min^-1); guide: piRNA #1 5'p-UGAGGUAGUAGGUUGUAUAGUAUCCA; MIWI and MILI are mouse PIWI proteins and EfPiwi is from a freshwater sponge; tags in brackets are library labels; higher = faster piRNA-guided slicing of the target; conditions: auxiliary factor: 500 nM mouse GTSF1
Description: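 Cleave-'n-Seq: a library of target RNAs (target site embedded in constant flanks, ACAGCATTCCGCGTTAGTGATATCCG... 5' flank; DNA-blocked outside the site) at 0.1 nM was incubated with 1 nM active mouse MILI or MIWI piRISC (synthetic 5'-monophosphorylated piRNA guide) with or without 500 nM mouse GTSF1 at 33 °C for 1 min to 16 h. Uncleaved targets were sequenced and normalised to non-target controls, and the pooled three trials were fitted to a burst-and-steady-state model to give the pre-steady-state cleavage rate (min^-1; k3 is constrained to at most 1e-4). Sequence is the target site only; target names encode pairing extent (gX:gY) and contiguous / 1-mismatch / 2-mismatch / bulge geometry. Fits with R² ≤ 0 are excluded.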

Point of comparison: GGAGACCAUACAAUACAACCUACUUCCUCA, “pre-steady-state target cleavage rate” value 0.125 ± 0.016. Against it:
- GGAGACCUAUGUUUAGAACCUACUACCUCA — lower, 0.00346 ± 0.0023
- GGAGACGAUACUAUUCAACCUACUACCACA — higher, 0.161 ± 0.014
- GGAGACCAUACUAUACAGCCUACUACCUCA — within error, 0.157 ± 0.02
- GGAGUGGAUUCUAUACAACGUACUACCUCA — lower, 0.0287 ± 0.0031
- GGAGAGGGAUACUAUACAACCUACUACCUCA — higher, 0.237 ± 0.015
- GGAGACCUAUCUAUACAACCUACUACGAGA — lower, 0.0633 ± 0.017
- GGAGUGGAUACUAUACAAGCUAGUACCUCA — lower, 0.0743 ± 0.014
- GGAGACCUUACUAUAGAACGUACUACCUCA — lower, 0.0109 ± 0.0021
- GGAGACCAUACUAUACAACCUACUAGCCUCA — higher, 0.176 ± 0.024
- GGAGUGGAUUCUUUACAACCUACUACCUCA — higher, 0.16 ± 0.0093
- GGAGACCUAUGAAUACAACUUACUACCUCA — lower, 0.00939 ± 0.003
- GGAGAGGUUACAAUACAACCUACUACCUCA — higher, 0.181 ± 0.014
- GGAGUCGAAACUAUACAACCUACUACCUCA — higher, 0.18 ± 0.019
- GGAGACCUAUGAUAACAACCUACUUCCUCA — lower, 0.00353 ± 0.0025
- GGAGACCUAUCUAUACAAGCUAGUACCUCA — within error, 0.107 ± 0.017
- GGAGAGGAUACUAUACAACCACUACCUCA — lower, 0.00782 ± 0.0025
- GGAGACCUAUCUAUAUAACCUACUACCUCA — lower, 0.0723 ± 0.0089
- GGAGACCUAUGUAUACAUCCUACAACCUCA — within error, 0.114 ± 0.014
- GGAGACCUAUGUAUACAACCUACUGACCUCA — lower, 0.0132 ± 0.0038
- GGAGACCUAACUAUACAACGUACUACCACA — lower, 0.0131 ± 0.0058
- GGAGACCUAUGAUAUGUACCUACUACCCUCA — lower, < 0.0001
- GGAGUGGUUACUAUACAACCUACAACCUCA — lower, 0.0861 ± 0.0095
- GGAGACCUAUGAAUACAACCUAGUACCUGA — lower, < 0.0001
- GGAGACCUAUGUAACAACCUACUACCUCA — lower, 0.0402 ± 0.0057
- GGAGAGGAUAGUAUACAACCUACAACCUCA — lower, 0.037 ± 0.0093
- GGAGACCUUACUAUACAGCCUACUACCUCA — within error, 0.116 ± 0.012
- GGAGUCGAUACUAUACAACCAACUACCUCA — lower, 0.0053 ± 0.0019
- GGAGAGGAUACUAUACAACCUACUACAUCA — lower, 0.0431 ± 0.0077
- GGAGAGGAUACUAUACAACCUAGCUACCUCA — lower, 0.0538 ± 0.0062
- GGAGACCUAUGAUAACAACCUACUACCUUCA — lower, 0.00428 ± 0.0025
- GGAGAGGUAUCUAUACAACCUACUACCUCA — lower, 0.0739 ± 0.0068
- GGAGUGGAAACUAUACUACCUACUACCUCA — higher, 0.193 ± 0.016
- GGAGACCAUACUUUACAACCUAGUACCUCA — within error, 0.119 ± 0.025
- GGAGACCUAUCUAUACAUCCUACUACGUCA — lower, 0.0773 ± 0.017
- GGAGUGGAUACUAUACGACCUACUACCUCA — within error, 0.135 ± 0.0095
- GGAGACCUAUGAUUACAACCUUCUACCUCA — lower, 0.00235 ± 0.0023
- GGAGACCAUACUAUACAACCUACUAGCACA — lower, 0.0527 ± 0.018
- GGAGACCUAUCUAUACAACAUACUACCUCA — lower, 0.0382 ± 0.0074
- GGAGACGUUACUAUACAUCCUACUACCUCA — higher, 0.293 ± 0.018
